The results in this text go back to ChEMBL document CHEMBL4513216, “Probing the Open Global Health Chemical Diversity Library for Multistage-Active Starting Points for Next-Generation Antimalarials” (ACS Infect Dis, 2020).

Out of some 69,000 compounds screened, about 8,600 (12%) showed an effect of 50% or more. For the sample, strong results were picked, then their nearest neighbours and some compounds at random.

This assay has as its system Plasmodium berghei. Kind of assay: Screen against P. berghei liver stage (PbLuc), transformed with Luciferase, at 10uM. Particulars: tested at 10 uM. It counts as functional, HepG2.
`CCOCCC(=O)N(CCC#N)c1ccc(C)c(C)c1`: the INHIBITION is given as -2.27%.
Turning to `O=S(=O)(NCC1(c2cccs2)CCOCC1)c1cccnc1`, the INHIBITION is listed as -115%.
Then `Cc1cnn(CCNCc2nnc(-c3ccc(F)cc3)o2)c1`, with -35.7%.
As for `c1ccc(CN2CCCC(Cn3cncn3)C2)nc1` (stereo unspecified), the INHIBITION was found to be 24%.
In the case of `CCC(CNC(=O)c1c(C)nn(C)c1OC)Oc1ccccc1` (stereo unspecified), the INHIBITION came out at 73.5%.
To `Cc1ncsc1C(=O)NCc1ccnc(N2CCN(C)CC2)c1` belongs 12.85%; to `CCN(CC)c1nc(C)cc(C(=O)Nc2cccc(C(N)=O)c2)n1`, 25.3%; to `Cc1ccc(S(=O)(=O)N(C)CC(C)O)c(F)c1` (stereo unspecified), 6.99%.
For the molecule `NCc1ccnc(Oc2ccc(F)cc2)c1`, the INHIBITION is given as 82.9%.
Turning to `Cc1oc(-c2cccc(F)c2F)nc1CN(C)CCO`, the INHIBITION was 11.3%.
Take `O=C(CC1CC2(CCN(CC3CC3)CC2)c2ccccc21)NC1CCC1` (stereo unspecified): the INHIBITION was found to be 34.4%.
As for `CC(C)Oc1cccc(C(=O)Nc2nncs2)c1`, the INHIBITION came to -16.8%.
As for `COc1cccc(Cl)c1C(C(=O)O)N(C)Cc1c(C)n[nH]c1C` (stereo unspecified), the INHIBITION worked out at 57.6%.
For the molecule `CN(C)Cc1cc(-c2nccn2CCc2cccnc2)ccc1O`, the INHIBITION came to 31.3%.
As for `C=c1ccoc1=C1NN=C(CNC2CCCN(c3cccnn3)C2)O1` (stereo unspecified), the INHIBITION is on record as 56.05%.
For `O=C1NCC[C@]12CN(CC1CCOCC1)C[C@H]2c1ccccc1`, the INHIBITION came to 29.5%.
In the case of `NC(=O)C1CCN(c2ncc(-c3cnccn3)c([C@H]3CCCO3)n2)CC1`, the INHIBITION is listed as -0.902%.
In the case of `Cc1nc(N(C)C)nc(C)c1NS(=O)(=O)c1ccc(F)cc1F`, the INHIBITION came out at -7.81%.
For the molecule `CN(CCNC(=O)Nc1nccs1)Cc1ccc(F)cc1`, the INHIBITION is recorded as 2.7%.
Then `COC(=O)c1cc(NCc2cscn2)ccc1C`, with 11.9%; and `CS(=O)(=O)c1ccc(CNC(=O)N2CCC(CO)CC2)cc1`, with 17.4%; and `COc1cc(C)nc(N2CCN(C(=O)c3ccoc3C)CC2)n1`, with 11.9%.
Regarding `CC1(c2nccs2)CCN(C(=O)CC2CCOCC2)CC1`, the INHIBITION was -1.25%.
As for `COCC(=O)N1CCC2(CCc3ccc(F)cc32)CC1`, the INHIBITION was determined as -30%.
Turning to `Cc1cc(C)c(CNCC(O)c2ccc(F)c(F)c2)c(C)c1` (stereo unspecified), the INHIBITION was determined as -20.3%.
To `CC(C)=CCC1(CO)CCCN(S(=O)(=O)N2CCCC2)C1` (stereo unspecified) belongs 91.2%; to `O=S(=O)(c1cccc(F)c1)N1CC[C@H]2[C@H]1CCN2c1ncccn1`, -12.4%; to `Cc1ccc(-c2ccnc(NCC(O)c3ccc(O)cc3)n2)c(C)n1` (stereo unspecified), 37.8%.
`O=C(N1CCOCC1)N1CCc2ncnc(NC3CC3)c2CC1`: the INHIBITION was 26.8%.
Turning to `CCOc1cc(C=Cc2ncc(C(=O)NC)s2)ccc1OC`, the INHIBITION is reported as 72.2%.
Then `CCc1ncncc1C(=O)N1CCCN(Cc2ccc(C)cc2)CC1`, with 56.6%.
